Consider 30 sequences from PubChem BioAssay AID1508600 (Functional Genomics Laboratory (NCATS/FGL), 2020).

The whole screen tested about 53,000 sequences, of which about 3,700 (7%) were called active.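 Rule for the calls: active = gene knockdowns whose robust z-score for IL-1 alpha signal is at least 2 or at most -2, so actives lie on both sides; inactive = the rest.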 The full list was thinned out, with actives kept by preference.

The experiment in a line: Components of the Cytosolic LPS Sensing Pathway: Gene Identification via Genome-wide siRNA Screen.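 Note: robust z of the log signal after scaling to non-targeting control siRNA wells of the plate.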 To be noted: RAW264.7 macrophages, IL-1a HTRF, actives lie on both sides, screened at 100 nM (by protocol), cells primed 5 h with Pam3CSK4 first. The gist of the method: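 Read-out: IL-1a HTRF on supernatant, divided by plate negative-control median ×100, log-transformed and converted to robust z-score. Cells were RAW264.7 given 100 nM siRNA, Pam3CSK4-primed 5 hours, then LipidA-transfected 24 hour.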
Take GCACAAAAAAGUGAUAUUGTT against Hdlbp: the z-score was 0.41 (inactive).

For the sequence GCCGACCACAGUACAAGACTT against Bivm, the z-score was 1.08 (inactive).

As for GGCAACCAUAGACGAUGAATT against Rerg, the z-score was -2.38 (active). With GGUCGGGAUUUAAUUUGUATT against Bbs9, the z-score was 0.978 (inactive). Consider GCUGAUUGAACUGAAUGGATT against Slc22a21, for which the z-score was -1.27 (inactive). As to GCAUGUGAAAUCUAGAUCATT against Cks1b, the z-score is -0.0851 (inactive). As to CUUCUUGGUGGGUCUGACUTT against Taar7e, the z-score was -2.63 (active).

For GGCCAUUUGGAAACUAUUATT against Anapc11, the z-score was -0.109 (inactive). Under GGCUGCACAAACAUGGUUCTT against Pard6a stands -0.146 (inactive).

Regarding GCCAAAGUAGUUGAACCUUTT against Cibar1, the z-score is -0.48 (inactive).

For the sequence GGAUUUUUCAGAUUCUAGATT against Hs6st2, the z-score is 0.375 (inactive).

With GGUCUCAGACACCUGACUCTT against Opa3, the z-score was 1.53 (inactive). Take GGUUCAUGGGUUUUAAGUGTT against Eif1: the z-score was 2.25 (active). To CAAGUACAAGCAGUUGACCTT against BC061237 belongs -0.0958 (inactive); to GCCUGUUUAGAAUUAGAGATT against Plekhs1, 0.135 (inactive); to GCGGAAAAAUUACUUUCUUTT against Tas2r107, -2 (inactive). As to GGACACUAUACAAAUUUCGTT against Fank1, the z-score was -0.109 (inactive). As to GCCCUGUGCUUGGCAACAUTT against Ssbp3, the z-score was -2.36 (active). Under CCCACUUGCUGAAAAUUGUTT against Ankib1 stands -0.338 (inactive). As for GGAAGAGGAAGAAAAAAAGTT against Iqcf4, the z-score was -0.411 (inactive). Under CCGAUUUGGGUCAAUUUUATT against Usf3 stands -0.047 (inactive); under GCCAAUUAAUGAUUGCUUUTT against Zfp322a, 0.945 (inactive). To GCCAUAUGCUAUCAAGAUGTT against Pskh1 belongs -0.715 (inactive); to UUAUGCUGACCUCUAUCUUTT against Akr1c19, 2.33 (active); to GCAGCUUUGAAAUUGUCCATT against Stard5, -1.72 (inactive). For the sequence GGCCAAUAAUGUGUUUCGUTT against Cmpk2, the z-score was -0.632 (inactive). Under GGAGAUCUAUUGGAUCCAUTT against Trim12a stands 0.337 (inactive); under GGUUCUGGAAGUGAAGGUGTT against Prg2, -0.00973 (inactive). To GGCUUGUACUACCAUGACATT against Rasgef1b belongs -2.76 (active); to GGUUUUGGCGGAUACUAAGTT against Plin3, -0.24 (inactive).
